This is an account of results in PubChem BioAssay (Tox21).

Test [1] can be described thus: Caspase-3/7 induction in CHO-K1 cells by small molecules, qHTS cell viability counter screen (AID 1346979). Also: nearly all actives have a fitted effect of over 35% in size. Particulars: CellTiter-Fluor fluorescence, 17 h; series mostly up to 92.4 µM. In outline:
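CHO-K1 wt, 1,500 cells/well; 5hr pre-incubation 37C/5% CO2; compound pin transfer (DMSO); 16hr exposure; CellTiter-Fluor added, 1hr, fluorescence read.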

Test [2] is described as follows: Caspase-3/7 induction in CHO-K1 cells by small molecules, qHTS assay (AID 1346980). Also: nearly all actives have a fitted effect of over 15% in size. Particulars: CHO-K1 caspase-3/7 induction, Caspase-Glo luminescence, 17 h; series mostly up to 92.4 µM. The procedure, abridged:
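Wild-type cells were seeded at 1,500 per well and settled 5 hr at 37 C, 5% CO2, then exposed to DMSO-dissolved compounds for 17 hr. Caspase-Glo 3/7 reagent was added, and luminescence was read after 30min at room temperature.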
(Quantitative high-throughput screening tests each substance at several concentrations.)

Test [3] can be described thus: Caspase-3/7 induction in HepG2 cells by small molecules, qHTS cell viability counter screen (AID 1346981). Also: nearly all actives have a fitted effect of over 30% in size. Particulars: CellTiter-Fluor fluorescence, 17 h; series mostly up to 92.4 µM. In outline:
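Wild-type HepG2 cells (2,000/well) were allowed to settle for 5 hr at 37 C, 5% CO2, then dosed with compounds in DMSO by pin transfer. After 16 hr at 37 C, CellTiter-Fluor was added and fluorescence read 1 hr later.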

Test [4] deals with Voltage-gated inwardly rectifying potassium channel KCNH2 (Homo sapiens) (UniProt Q12809). Kind of test: Human Ether-a-go-go-Related Gene (hERG) channel small molecule antagonists: fluorescence cell-based qHTS assay (AID 1671200).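 Also: hERG-expressing U2OS cells given a thallium stimulus after FluxOR II dye loading; nearly all actives have a fitted effect of over 50% in size.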 As to conditions: hERG-U2OS cells, FluxOR thallium flux fluorescence; series mostly up to 76.8 µM. The procedure, abridged: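 Read-out: thallium influx as a surrogate for potassium, tracked as fluorescence (480 nm ex/540 nm em) every second for 2 min after Stimulus Buffer addition in dye-loaded hERG-U2OS cells.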
Voltage-gated inwardly rectifying potassium channel KCNH2 (Homo sapiens), sequence (Q12809 whole entry, looked up): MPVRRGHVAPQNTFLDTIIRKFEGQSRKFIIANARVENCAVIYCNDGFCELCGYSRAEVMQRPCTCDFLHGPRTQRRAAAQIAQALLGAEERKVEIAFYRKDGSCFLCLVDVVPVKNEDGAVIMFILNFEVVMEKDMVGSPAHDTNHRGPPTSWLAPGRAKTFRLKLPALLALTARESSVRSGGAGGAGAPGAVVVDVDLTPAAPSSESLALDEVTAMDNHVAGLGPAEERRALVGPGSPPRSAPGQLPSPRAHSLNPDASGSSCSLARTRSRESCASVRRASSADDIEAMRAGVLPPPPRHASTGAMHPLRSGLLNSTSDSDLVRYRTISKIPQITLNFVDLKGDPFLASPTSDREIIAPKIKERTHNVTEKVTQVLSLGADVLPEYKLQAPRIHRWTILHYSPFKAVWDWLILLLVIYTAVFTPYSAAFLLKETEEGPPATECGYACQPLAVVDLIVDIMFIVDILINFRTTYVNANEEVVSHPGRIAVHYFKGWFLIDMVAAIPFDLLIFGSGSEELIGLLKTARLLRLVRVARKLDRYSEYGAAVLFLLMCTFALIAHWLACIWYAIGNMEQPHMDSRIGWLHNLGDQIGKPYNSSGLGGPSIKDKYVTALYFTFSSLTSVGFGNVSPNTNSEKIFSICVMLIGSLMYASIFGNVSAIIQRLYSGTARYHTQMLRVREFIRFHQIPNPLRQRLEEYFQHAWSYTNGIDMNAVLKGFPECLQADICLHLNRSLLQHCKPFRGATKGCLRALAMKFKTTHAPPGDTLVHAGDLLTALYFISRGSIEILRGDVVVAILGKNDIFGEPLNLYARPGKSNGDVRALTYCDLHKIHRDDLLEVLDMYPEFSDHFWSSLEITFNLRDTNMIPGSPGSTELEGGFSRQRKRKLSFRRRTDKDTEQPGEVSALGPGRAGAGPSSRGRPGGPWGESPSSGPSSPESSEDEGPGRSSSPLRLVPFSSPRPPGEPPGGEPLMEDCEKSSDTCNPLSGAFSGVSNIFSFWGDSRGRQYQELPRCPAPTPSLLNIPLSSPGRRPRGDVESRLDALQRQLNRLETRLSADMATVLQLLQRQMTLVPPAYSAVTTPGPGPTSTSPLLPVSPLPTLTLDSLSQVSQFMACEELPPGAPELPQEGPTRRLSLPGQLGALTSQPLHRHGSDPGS
On the technique in general: Block of hERG is tested as a sign of cardiac risk.

Test [5] concerns the target Nuclear receptor subfamily 1 group I member 2 (Homo sapiens) (UniProt O75469). Kind of test: Human pregnane X receptor (PXR) small molecule agonists, qHTS assay (AID 1346982). Also: nearly all actives have a fitted effect of over 35% in size. Particulars: PXR-Luc HepG2, CYP3A4 luciferase reporter, 24 h; series mostly up to 92.4 µM. In outline:
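PXR-Luc HepG2 cells (CYP3A4 promoter-driven luciferase) were seeded in medium with 5% charcoal-stripped FBS, left 5 hr at 37 C, then exposed to compounds in DMSO for 24 hr. Luminescence was read after ONE-Glo addition.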

Test [6] has as its target Nuclear receptor subfamily 1 group I member 2 (Rattus norvegicus) (UniProt Q9R1A7). Kind of test: Rat pregnane X receptor (rPXR) activation by small molecules, qHTS assay (AID 1346983). Also: nearly all actives have a fitted effect of over 20% in size. Particulars: rPXR luciferase reporter cells, One-Glo luminescence, 24 h; max activation: hits give high values. In outline:
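Cell-based rPXR luciferase reporter assay, 2,000 cells per well, rested 5hr at 37 C before compound addition in DMSO, then 24 hr at 37 C. One-Glo reagent was added and luminescence read after 30 min at room temperature.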

The target of test [7] is Nuclear receptor subfamily 1 group I member 2 (Homo sapiens) (UniProt O75469). Nature of the test: CYP3A4 induction through human pregnane X receptor (PXR) by small molecules, qHTS assay (AID 1346984). Also: nearly all actives have a fitted effect of over 40% in size. Particulars: DPX-2 HepG2 PXR, CYP3A4-luciferin luminescence, 24 h; series mostly up to 46.1 µM. In outline: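 DPX-2 cells (HepG2 co-transfected with PXR and CYP3A4 promoter-luciferase) treated with compounds 24 h at 37C; luciferin-IPA CYP3A4 substrate 3uM final added for 3 h, then One-Glo; luminescence read. qHTS format.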
Nuclear receptor subfamily 1 group I member 2 (Homo sapiens), sequence (O75469 whole entry, looked up): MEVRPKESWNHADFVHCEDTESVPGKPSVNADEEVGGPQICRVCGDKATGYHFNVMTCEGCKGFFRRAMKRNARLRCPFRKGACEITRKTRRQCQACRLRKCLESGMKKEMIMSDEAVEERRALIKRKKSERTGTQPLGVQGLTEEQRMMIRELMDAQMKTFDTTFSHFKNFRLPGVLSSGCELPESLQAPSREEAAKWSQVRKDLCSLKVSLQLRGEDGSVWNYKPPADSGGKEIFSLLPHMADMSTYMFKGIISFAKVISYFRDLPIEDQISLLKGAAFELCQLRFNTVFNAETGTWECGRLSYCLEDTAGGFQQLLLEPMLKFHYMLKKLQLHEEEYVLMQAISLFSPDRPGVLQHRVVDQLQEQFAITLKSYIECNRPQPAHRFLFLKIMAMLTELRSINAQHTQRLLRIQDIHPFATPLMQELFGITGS

Test [8] shares this target. Kind of test: Human pregnane X receptor (PXR) activation by small molecules, qHTS assay (AID 1346985). Also: nearly all actives have a fitted effect of over 40% in size. As to conditions: DPX-2 HepG2 CYP3A4-luciferase, 24 h; series mostly up to 38.3 µM. In outline: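 DPX-2 cells (HepG2 co-transfected with a PXR response element and a CYP3A4-promoter luciferase construct) were seeded at 2,000 per well, rested 5 hr at 37C, then exposed to DMSO-dissolved compounds for 24 hr. Activation was read as luciferase luminescence.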

Test [9] has as its target Cytochrome P450 2D6 (Homo sapiens) (UniProt P10635). Kind of test: Cytochrome P450 Family 2 Subfamily D Member 6 (CYP2D6) small molecule antagonists: luciferase reporter qHTS assay (AID 1671196). Also: nearly all actives have a fitted effect of over 50% in size. Also: potency is read from the fitted curve at half-maximal effect. As to conditions: P450-Glo CYP2D6 enzyme assay, luciferin luminescence, 1 h; series mostly up to 115 µM. In outline:
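CYP2D6 enzyme–substrate mix was held with compound for 10 min at room temperature, then NADPH regeneration solution was added and the reaction ran 1 h at room temperature. Luciferin product was detected by luminescence after 20 min with detection reagent.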
For orientation: In a reporter assay the amount or activity of a reporter protein is the signal.

Test [10] deals with Cytochrome P450 2C19 (Homo sapiens) (UniProt P33261). Nature of the test: Cytochrome P450 Family 2 Subfamily C Member 19 (CYP2C19) small molecule antagonists: luciferase reporter qHTS assay (AID 1671197). Also: nearly all actives have a fitted effect of over 65% in size. Also: potency is read from the fitted curve at half-maximal effect. Particulars: P450-Glo CYP2C19 enzyme, luciferin luminescence, 1 h; series mostly up to 52.9 µM. In outline: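 First, compounds are pinned into enzyme-substrate mix and held 10 min at room temperature. Second, NADPH regeneration solution is added and plates incubate 1 h at 37C. Third, detection reagent is added and luminescence read after 20 min.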
Cytochrome P450 2C19 (Homo sapiens), sequence (P33261 whole entry, looked up): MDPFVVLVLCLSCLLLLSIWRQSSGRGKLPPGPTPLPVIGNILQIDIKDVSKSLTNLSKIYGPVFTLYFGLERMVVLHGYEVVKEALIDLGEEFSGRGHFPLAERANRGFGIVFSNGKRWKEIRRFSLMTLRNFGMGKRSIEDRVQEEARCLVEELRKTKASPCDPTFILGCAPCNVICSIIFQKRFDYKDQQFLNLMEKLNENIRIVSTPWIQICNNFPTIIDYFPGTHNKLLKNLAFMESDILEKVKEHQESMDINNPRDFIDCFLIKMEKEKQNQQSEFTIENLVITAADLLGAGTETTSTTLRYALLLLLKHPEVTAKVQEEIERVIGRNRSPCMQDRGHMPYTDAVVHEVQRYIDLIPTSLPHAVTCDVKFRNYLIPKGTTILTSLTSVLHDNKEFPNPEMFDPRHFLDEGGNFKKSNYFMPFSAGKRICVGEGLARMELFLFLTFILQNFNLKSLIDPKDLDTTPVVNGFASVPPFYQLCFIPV

Test [11] addresses Cytochrome P450 2C9 (Homo sapiens) (UniProt P11712). Kind of test: Cytochrome P450 Family 2 Subfamily C Member 9 (CYP2C9) small molecule antagonists: luciferase reporter qHTS assay (AID 1671198). Also: nearly all actives have a fitted effect of over 50% in size. Particulars: P450-Glo CYP2C9 enzyme assay, luciferin luminescence; series mostly up to 115 µM. The procedure, abridged: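 CYP2C9 activity was measured with a P450-Glo proluciferin substrate. Enzyme–substrate mix was held with compound for 10 min at room temperature, then NADPH regeneration solution was added for 1 h at 37C. Luciferin product was read as luminescence.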

The target in test [12] is Cytochrome P450 3A4 (Homo sapiens) (UniProt P08684). Nature of the test: Cytochrome P450 Family 3 Subfamily A Member 4 (CYP3A4) small molecule antagonists: luciferase reporter qHTS assay (AID 1671201). Also: nearly all actives have a fitted effect of over 50% in size. Particulars: P450-Glo CYP3A4 enzyme, luciferin luminescence, 1 h; series mostly up to 115 µM. The procedure, abridged:
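Luminescent readout (RLU) proportional to CYP3A4 activity, from luciferin generated off a proluciferin substrate. Enzyme–substrate mix plus compound 10 min at room temp, NADPH regeneration 1 h, detection reagent 20 min.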

Test [13] deals with Cytochrome P450 1A2 (Homo sapiens) (UniProt P05177). Kind of test: Cytochrome P450 Family 1 Subfamily A Member 2 (CYP1A2) small molecule antagonists: luciferase reporter qHTS assay (AID 1671199). Also: nearly all actives have a fitted effect of over 50% in size. Particulars: P450-Glo CYP1A2 enzyme, luciferin luminescence, 1 h; series mostly up to 53 µM. In outline: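 Human CYP1A2 activity measured with a P450-Glo proluciferin substrate; compounds in DMSO preincubated 10 min at room temperature with enzyme-substrate mix, then NADPH regeneration system added for 1 h. Luciferin detection reagent, 20 min, luminescence read.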
Cytochrome P450 1A2 (Homo sapiens), sequence (P05177 whole entry, looked up): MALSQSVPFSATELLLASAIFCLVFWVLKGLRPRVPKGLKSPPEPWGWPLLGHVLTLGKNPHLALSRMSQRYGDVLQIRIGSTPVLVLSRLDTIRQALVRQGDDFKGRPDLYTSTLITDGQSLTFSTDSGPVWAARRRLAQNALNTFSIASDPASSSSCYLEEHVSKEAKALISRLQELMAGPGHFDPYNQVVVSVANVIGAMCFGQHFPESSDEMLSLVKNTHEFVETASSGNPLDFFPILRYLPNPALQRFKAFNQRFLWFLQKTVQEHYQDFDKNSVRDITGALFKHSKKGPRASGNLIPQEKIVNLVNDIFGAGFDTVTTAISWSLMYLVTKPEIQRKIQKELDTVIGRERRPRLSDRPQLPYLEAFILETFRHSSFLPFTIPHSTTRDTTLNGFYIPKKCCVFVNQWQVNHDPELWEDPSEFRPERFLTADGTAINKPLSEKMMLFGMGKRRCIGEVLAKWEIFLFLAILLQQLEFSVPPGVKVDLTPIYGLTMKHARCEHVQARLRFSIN

Unmarked numbers belong to inactive results. Results filed as inconclusive are left out. Active and inactive are the calls of the source. Calls follow the shape of the dose curve; as a rule, active = well fitted curve in the direction sought with a large enough effect in the repeat runs; inconclusive = weak or mixed curves; inactive = no such curve, though single readings can be large; an effect the other way counts as inactive or inconclusive.
% is scaled to controls: 0 for no effect and ±100 for the full control effect.

Cytochrome P450 3A4 (Homo sapiens), sequence (P08684 whole entry, looked up): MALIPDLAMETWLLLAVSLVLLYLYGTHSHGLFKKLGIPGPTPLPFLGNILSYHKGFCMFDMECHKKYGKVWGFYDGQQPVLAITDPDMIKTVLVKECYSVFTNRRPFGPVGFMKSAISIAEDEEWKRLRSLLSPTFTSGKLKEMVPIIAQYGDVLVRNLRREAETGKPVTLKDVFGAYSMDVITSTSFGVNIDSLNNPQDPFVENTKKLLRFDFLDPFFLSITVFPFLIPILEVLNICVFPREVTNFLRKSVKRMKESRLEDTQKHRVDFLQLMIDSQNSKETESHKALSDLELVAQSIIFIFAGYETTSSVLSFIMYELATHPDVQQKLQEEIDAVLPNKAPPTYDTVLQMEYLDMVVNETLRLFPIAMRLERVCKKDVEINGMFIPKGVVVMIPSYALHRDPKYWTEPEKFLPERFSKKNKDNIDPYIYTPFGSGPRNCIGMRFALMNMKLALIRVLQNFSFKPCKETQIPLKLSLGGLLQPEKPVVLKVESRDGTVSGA
Cytochrome P450 2D6 (Homo sapiens), sequence (P10635 whole entry, looked up): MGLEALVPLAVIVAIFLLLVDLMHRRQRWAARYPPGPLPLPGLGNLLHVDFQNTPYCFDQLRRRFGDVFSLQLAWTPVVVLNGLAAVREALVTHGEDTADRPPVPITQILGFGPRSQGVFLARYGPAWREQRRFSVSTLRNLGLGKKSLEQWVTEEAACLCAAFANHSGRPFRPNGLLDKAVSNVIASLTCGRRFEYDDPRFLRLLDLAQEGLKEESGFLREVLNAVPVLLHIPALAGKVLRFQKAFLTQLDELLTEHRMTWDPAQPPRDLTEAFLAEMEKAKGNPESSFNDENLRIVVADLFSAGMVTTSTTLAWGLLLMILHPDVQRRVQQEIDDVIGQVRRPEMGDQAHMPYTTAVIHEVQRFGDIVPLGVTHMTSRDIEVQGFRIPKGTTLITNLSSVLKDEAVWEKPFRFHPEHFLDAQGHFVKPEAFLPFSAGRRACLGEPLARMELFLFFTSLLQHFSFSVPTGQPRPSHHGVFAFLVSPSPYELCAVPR
Cytochrome P450 2C9 (Homo sapiens), sequence (P11712 whole entry, looked up): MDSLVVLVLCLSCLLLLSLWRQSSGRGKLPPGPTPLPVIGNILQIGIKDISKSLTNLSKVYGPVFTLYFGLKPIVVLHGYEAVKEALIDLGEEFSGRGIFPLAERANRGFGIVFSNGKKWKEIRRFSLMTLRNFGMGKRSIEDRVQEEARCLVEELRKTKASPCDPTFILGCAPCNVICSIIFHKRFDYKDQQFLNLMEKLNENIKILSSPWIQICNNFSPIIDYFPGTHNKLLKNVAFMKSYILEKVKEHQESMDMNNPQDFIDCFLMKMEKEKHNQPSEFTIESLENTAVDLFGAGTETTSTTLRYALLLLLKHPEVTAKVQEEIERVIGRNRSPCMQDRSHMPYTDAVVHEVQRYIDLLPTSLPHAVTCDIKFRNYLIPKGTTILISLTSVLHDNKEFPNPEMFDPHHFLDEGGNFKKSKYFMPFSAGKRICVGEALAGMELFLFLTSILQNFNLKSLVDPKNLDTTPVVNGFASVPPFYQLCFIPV
Nuclear receptor subfamily 1 group I member 2 (Rattus norvegicus), sequence (Q9R1A7 whole entry, looked up): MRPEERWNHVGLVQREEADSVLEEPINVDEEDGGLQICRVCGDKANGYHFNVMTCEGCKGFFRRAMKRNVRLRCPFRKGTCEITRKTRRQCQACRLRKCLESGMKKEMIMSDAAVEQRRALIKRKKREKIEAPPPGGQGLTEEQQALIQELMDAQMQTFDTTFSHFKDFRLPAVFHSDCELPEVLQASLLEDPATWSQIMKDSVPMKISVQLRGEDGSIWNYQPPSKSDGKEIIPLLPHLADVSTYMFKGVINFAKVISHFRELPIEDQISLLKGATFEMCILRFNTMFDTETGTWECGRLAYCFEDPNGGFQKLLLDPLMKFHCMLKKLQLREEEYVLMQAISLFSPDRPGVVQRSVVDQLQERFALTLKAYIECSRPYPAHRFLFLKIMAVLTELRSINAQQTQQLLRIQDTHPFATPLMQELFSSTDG

In the case of `CN(C)CCCCCCN(C)C`, the Potency result in [1], in test [3] and in test [4] was “inactive” throughout. Besides, the result in [2] was inactive.
For `C[N+](C)(C)CCCCCCCCCC[N+](C)(C)C`, the Potency result in [1], in test [3], in test [5], in [7], in test [8] and in [9] was “inactive” throughout. In addition, the Potency result in [10], in [11], in [4] and in test [12] was “inactive” each time. For the same molecule, the molecule was called inactive in test [2]. The max activation in test [6] was -3.83%.
Regarding `c1coc(CNc2ncnc3nc[nH]c23)c1`, the Potency entry in [1], in [3] and in test [4] was “inactive” throughout.
As to `Cc1cc(C)c(N=Nc2c(O)c(S(=O)(=O)O)cc3cc(S(=O)(=O)O)ccc23)cc1C`, the activity change, negative = cytotoxicity is -8.22% [at 8.39 µM] in [1] and -13.8% [at 8.39 µM] in [3]. Also, the caspase-3/7 activation in test [2] was -0.604% [at 8.39 µM]. Besides, the activity change, negative = inhibition in test [9] is -11.1% [at 10.5 µM]; in test [10], 9.38% [at 10.5 µM]; in test [11] it was 1.8% [at 10.5 µM]; in [12], 1.68% [at 10.5 µM].
For `CCCCCCCC1CCCC1=O` (stereo not given), the Potency entry in [1], in test [3], in test [13] and in [12] was “inactive” in each case. Moreover, the Potency in test [10] is 39.9 µM (active).
Regarding `C=C(C)C(=O)OCC(O)CO` (stereo not given), the Potency entry in [1], in test [3], in test [5], in test [9], in [10] and in test [11] was “inactive” throughout. In addition, the Potency result in test [13] and in test [12] was “inactive” each time. Besides, in test [2], the outcome was inactive.
Take `C[N+]12CCC(CC1)C(OC(=O)C(O)(c1ccccc1)c1ccccc1)C2` (stereo not given): the Potency result in test [1], in test [3], in test [5], in [7], in test [8] and in test [10] was “inactive” throughout. Further, the Potency entry in [11], in [4] and in [12] was “inactive” in each case. Besides, the result in test [2] was inactive. In test [6], the max activation was -2.26%.
Take `O=[N+]([O-])c1cncn1CCN1CCOCC1`: the Potency entry in test [1], in test [3], in test [5], in [9], in test [10] and in [11] was “inactive” in each case. For the same molecule, in test [13], the Potency result was “inactive”. Also, the molecule was classed as inactive in [2].
Consider `Nc1ccn([C@@H]2O[C@H](CO)[C@@H](O)[C@@H]2O)c(=O)n1`, for which the Potency entry in test [1], in test [3], in test [5], in test [9], in [4] and in [12] was “inactive” throughout. Moreover, the molecule was classed as inactive in [2].
For `O=S(=O)(O)c1cccc2ccccc12`, the Potency entry in test [1], in test [3], in test [5], in test [9] and in [12] was “inactive” in each case. Further, in [2], the result was inactive.
In the case of `CCCCCCCCCC[N+](C)(C)[O-]`, the Potency entry in test [1], in test [3], in [11], in test [13], in [4] and in test [12] was “inactive” throughout. Moreover, the molecule was called inactive in [2]. Also, the Potency in test [9] is 35.6 µM (active).
